HCV inh = blocks hepatitis C virus; AID 651820; Potency, µM (top dose mostly 41.8 µM), most hits filed as inhibitors; Huh7.5.1 HCVcc-Cre infection, luciferase reporter, 44 h; 340,000 compounds, 3.4% hits
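Cells seeded at 1,000/well and cultured 4 h, then compounds added followed by HCVcc-Cre virus (~0.5 moi). After 44 h further culture, luciferase substrate was added, plates held 15 min at room temperature, and luminescence read for 15 sec.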
Cycloheximide cs = counter-screen for Shiga toxin inhibitors: cycloheximide protein synthesis inhibition | cell reporter, cycloheximide protein synthesis inhibition counterscreen | 300,000 compounds, 12% hits | max response, %; in the data active means max response mostly above about 13%, no sharp cut-off; inactive means mostly below about 14%; further: read at 38.3 µM for the half of the compounds with a filed dose
Pf growth 96h = P. falciparum growth inhibition at 96 hours; 320,000 compounds, 6.9% hits; Potency, µM (titrated, usually from 28.7 µM), usual class: inhibitors; AID 504834; P. falciparum luciferase reporter growth, 96 h
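Delayed-death screen, second-generation endpoint: infected erythrocytes, 2% hematocrit, 0.05% parasitemia final; 96 hours at 37 C, 5% CO2; luciferase detection reagent; luminescence decrease equals reduced growth.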
Shiga toxin inh = blocks Shiga toxin action in Vero cells. Vero cells, Shiga toxin protein synthesis inhibition reporter. inhibition, % at 38.7 µM. 290,000 compounds, 9.2% hits. AID 2315; in the data active means inhibition mostly above about 28%, no sharp cut-off; inactive means mostly below about 43%
HCMV inh = blocks human cytomegalovirus replication. activity change, negative = inhibition, % at 57.5 µM. 410,000 compounds, 4.5% hits. HFF cells, HCMV-luciferase reporter, 72 h; stronger effect = lower value; in the data active means activity change below about -60%; inconclusive means no clear call, values can overlap the other calls; inactive means above about -39%
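Luciferase read-out from HCMV-luciferase-infected HFFs (MOI 1 PFU/cell) 72 h post infection at 37C; compounds added after 16 h cell attachment; activity normalized between buffer-only basal and Salinomycin (10uM) inhibitor controls.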
Pf growth 48h = inhibits P. falciparum growth in the first generation, 48 h. P. falciparum luciferase growth in erythrocytes, 48 h. AID 504832. Potency, µM (highest dose often 28.7 µM), most hits filed as inhibitors. 310,000 compounds, 5.9% hits
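Cell-based growth assay: transgenic P. falciparum expressing firefly luciferase, cultured in red cells within RPMI 1640 containing 0.5% w/v Albumax, 24 mM bicarbonate and gentamycin. A drop in luciferase activity indicates inhibition.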
Numbers stand for hits; 0 = inactive; ? = inconclusive; - = no result given; [ ] = another dose, or the depositor's remark. This is a sample that favours compounds with a hit; in the whole collection about 21% have one here. Unless noted, the call rests on the fitted dose curve; in most records, active means well fitted inhibition curve with a large enough effect; inconclusive means small, poorly fitted or top-dose-only effect, or another doubt; inactive means no such curve, though single readings can be large or run the other way.

SMILES	HCV inh	Cycloheximide cs	Pf growth 96h	Shiga toxin inh	HCMV inh	Pf growth 48h
COc1ccc(-c2cn3nc4c(nc3n2)CCCC4)cc1	0	26	0	48	0	-
CCOC(=O)C1CCN(C(=O)c2ccc(OCC(=O)Nc3ccc(OCC)cc3)c(OC)c2)CC1	?	-	?	-	0	?
CCN1C(C(=O)c2ccccc2)=C(OC(=O)COc2ccccc2)c2ccccc2S1(=O)=O	-	-	-	-	-60	-
C#CCOCCOCCOCCNc1nc(N2CCN(C(=O)Cn3cc(CCCCN)nn3)CC2)nc(N2CCN(C(=O)[C@H](C(C)C)n3cc(CCO)nn3)CC2)n1	0	0	0	0	0	0
O=C(NCCc1ccccc1)/C(=N\O)c1ccccc1	0	45.4	0	52.2	0	0
NC(Cc1nc2ccccc2[nH]1)c1ccc(Cl)cc1 (configuration not stated)	0	45	0	81	0	0
Cc1ccc(CCNC(=O)c2c(C)oc3ncnc(N4CCOCC4)c23)cc1	-	-	-	-	0	-
C/C(=N/NC(=O)c1ccc(-c2ccccc2)cc1)c1cccc(O)c1	0	0	5.86µM	0	0	0
C[C@@H]1CN([C@@H](C)CO)C(=O)CCCn2cc(nn2)CO[C@H]1CN(C)C(=O)CCC(F)(F)F	-	-	-	-	0	-
CCOc1cc2[nH]c(=S)n(C3CC3)c(=O)c2cc1OCC	0	0	?	0	0	0
Cc1nn2c(-c3ccc(S(=O)(=O)N4CCN(CCO)CC4)o3)nnc2c2ccccc12	0	0	10µM	0	0	9.3µM
COc1ccc(OCC(=O)Nc2nc3ccc(NC(C)=O)cc3s2)cc1	0	0	?	0	0	0
COC(=O)CCN(Cc1cccc(OC)c1OC)S(=O)(=O)c1ccccc1Br	-	-	-	-	0	-
Cc1ccc(-c2[nH]c(-c3ccc(C(=O)O)cc3)nc2-c2ccccc2)cc1	0	0	10µM	0	?	0
CC(Cc1cccs1)NC(=O)c1cccs1 (configuration not stated)	0	32.9	0	74.4	0	0
Cc1cc(C(=O)NCCc2ccccc2)c2cc(F)ccc2n1	?	0	0	0	0	0
CCOc1cc(C2Nc3ccccc3C(=O)N2c2ccccc2)ccc1O (configuration not stated)	0	19	?	0	?	-
Nc1ccn([C@@H]2O[C@H](CNC(=O)[C@@H](Cc3cccnc3)NC=O)[C@@H](O)[C@H]2O)c(=O)n1	-	-	-	-	0	-
Cc1cccc(NC(=O)C2COc3ccccc3O2)n1 (configuration not stated)	0	47	0	55	0	?
Cc1ccc(NC(=O)Cn2c(=O)c(C)nc3ccccc32)cc1	0	0	0[5.75 µM]	0	0	0
CCOC(=O)c1c(-c2ccc(OC)cc2)csc1NC(=O)C1CCCO1 (configuration not stated)	?	0	0	0	?	?
Cc1ccc(-c2noc(-c3nnn(CC(=O)Nc4cc(C)cc(C)c4)c3N)n2)cc1	-	-	-	-	0	-
Cc1c(Cl)c([N+](=O)[O-])nn1Cc1ccc(C(=O)Nc2ccc(Cl)cn2)o1	0	0	?	0	0	0
COc1ccc(OC(F)(F)F)cc1CC1(C)C(=O)Nc2ccc(-c3ccsc3)cc21 (configuration not stated)	-	-	-	-	-82	-
CCc1nonc1NC(=O)COc1cc(C)c(Cl)c(C)c1	0	0	0	0	?	?
SMILES	HCV inh	Cycloheximide cs	Pf growth 96h	Shiga toxin inh	HCMV inh	Pf growth 48h
O=C(Nc1ccccc1)c1cc2ccccc2s1	?	-	-	-	0	-
CCCCCCCN1C(N(C)C)=NC[C@@H]1Cc1ccccc1	?	-	?	-	0	4.65µM
Cc1cccc(NC(=O)c2ccc(S(=O)(=O)N(C)C)cc2)n1	0	36.7	-	78.0	0	0
Fc1cccc(Nc2ncnc3c2cnn3-c2ccccc2)c1	?	30	0	80	0	0
COc1ccc(Cn2c(=O)c3[nH]cnc3n(-c3ccc(C)cc3)c2=O)cc1	?	0	2.3µM	0	0	?
O=C(NC1CCN(C(=O)c2ccccc2Br)CC1)c1ccccc1	0	0	0	0	0	0
COc1cc(NC(=O)CSc2cc(=O)n(C)c3ccccc23)cc(OC)c1OC	-	-	-	-	0	-
CCCCc1nc2cc(C(=O)NCc3ccccn3)ccc2o1	0	10.2	11.7µM	0	0	0
CN(Cc1ccccc1)C(=O)COC(=O)C1CCN(S(=O)(=O)c2ccc3c(c2)OCCO3)CC1	0	-	0	-	0	0
Oc1c(C(Nc2ccccn2)c2ccccn2)ccc2cccnc12 (configuration not stated)	?	0	-	0	-85	2.9µM

Compound activity: PubChem, National Center for Advancing Translational Sciences (NCATS)
